# Experimental data reported in PubChem BioAssay (NCI).
# This is part of a sample that, as a whole, favours compounds with a hit. Of some 83,000 tested, about 20% had one in any assay.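 Results are percent growth after 48 hours of single-concentration exposure. 100 means growth as in untreated cells, lower positive values show inhibition; negative values down to -100 show cell death.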 A number with no mark means an inactive call. Calls of active or inactive are those of the source. How the source made its calls: active means growth percent below 10; inactive means the rest.
# Test system: MDA-MB-468 breast
# Test: NCI-60 one-dose screen, 48 h (100 = growth as untreated, 0 = no growth, -100 = all killed)
# Conditions: 10 µM unless noted
row,Compound,growth
1,CC(=O)OCCCCCNc1ccccc1,125%
2,Nc1no[n+]([O-])c1-c1nnc2c(n1)-c1ccccc1C2=O,41.5%
3,C=CCn1c(C)nc2cc(Nc3nc(N4CCOCC4)nc4nc[nH]c34)ccc21,85.1%
4,CC(C)(C)OC(=O)Nc1ccc2c(c1)C(NC(=O)Nc1cccc(C#N)c1)CC(C)(C)O2 (stereo unspecified),-5.73% (active)
5,C[C@H](Oc1cc(-c2cnn(C3CCNCC3)c2)cnc1N)c1c(Cl)ccc(F)c1Cl,34.9%
6,COc1ccc2c(OCc3nnc4ccc(-c5ccccc5)nn34)ccnc2c1,97.2% [2.5 µM]
7,Cc1cc(Cl)nc(Nc2ccccc2)n1,105%
8,CN(C)S(=O)(=O)c1oc(-c2ccccc2)nc1C#N,35%
9,Nc1ccc(Cl)c2c(=O)c3ccccc3[nH]c12,34%
10,CC(NNC(C)c1ccccc1)c1ccccc1 (stereo unspecified),104%
11,COc1cccc(-c2ccc3c(c2)NC(=O)/C3=C\c2ccc[nH]2)c1,3.08% (active)
12,OC1(c2ccc(Cl)c(C(F)(F)F)c2)CCN(CCCC(c2ccc(F)cc2)c2ccc(F)cc2)CC1,-86% (active)
13,Cc1cc(C#Cc2ccccc2)ccc1-n1c(/C=C/c2ccc(F)cc2)nc2ccccc2c1=O,49.3%
14,OCC(Nc1ncnc2ccc(-c3cnc4cnccn34)cc12)c1ccccc1 (stereo unspecified),-2.48% (active)
15,C=C(C)[C@@H]1CC[C@]2(C(=O)N3CCN(C)CC3)CC[C@]3(C)[C@H](CC[C@@H]4[C@@]5(C)CC(=C/c6ccncc6)/C(=N/O)C(C)(C)[C@@H]5CC[C@]43C)[C@@H]12,62.2%
16,CC(=O)Nc1ccccc1-c1nc2ccccc2s1,93%
17,CCN(CC)CCC(CNc1ccnc2cc(Cl)ccc12)c1ccc(O)cc1 (stereo unspecified),81.1%
18,CC(C)(O)c1cncc(-c2ccc3ncnc(N4CCc5cc(F)c(Cl)cc54)c3c2)c1,-36% (active)
19,COc1cc(-c2nc(-c3nnc(-c4ccccc4Cl)o3)c3ccccn23)cc(OC)c1OC,88.5%
20,O=C1Nc2ccccc2/C1=C/c1ccc(CO)n1-c1ccc(Cl)cc1,27.8%
21,CCCCCCCCCCCCCCCCCC1=NCCN1CCNC(C)=O,114%

row,Compound,growth
1,CN1NC(c2ccccc2)NN(C)C1=O,108%
2,COc1cc(-c2csc(NC(=O)c3cc(F)cc(C(F)(F)F)c3)n2)cc(OC)c1OC,-1.52% (active)
3,Cc1ccc2c(-c3cc(-c4ccccc4)nc(N)c3C#N)cc(=O)oc2c1,103%
4,CC(=O)Nc1ccc(/C=C2\SC(=S)N(/C=C(\C(C)=O)C(N)=O)C2=O)cc1,108%
5,COc1cc2nc(Nc3cccc(Cl)c3)nc(N)c2cc1OC,26.8%
6,Nc1cc(F)ccc1[N+](=O)[O-],100%
7,CNCCNc1nc2ccccc2c2c(=O)c3cc(F)ccc3sc12,51.6%
8,CC(C)OP(=O)(CCC(=O)c1c[nH]c2ccccc12)OC(C)C,107%
9,C=C(C[n+]1ccccc1)[C@@H]1CC[C@]2(C(=O)OC)CC[C@]3(C)[C@H](CC[C@@H]4[C@@]5(C)CC[C@H](O)C(C)(C)[C@@H]5CC[C@]43C)[C@@H]12,86.3%
10,COc1cccc2nc(Nc3cccc(NC(=O)c4ccc(N5CCN(C)CC5)c(C(F)(F)F)c4)c3)ccc12,20.2%
11,Cn1c(=O)cc2c3c(c(NCCCO)ccc31)C(=O)c1ccccc1-2,39.8%
12,COC(=O)c1nc(-c2ccc(C)cc2)oc1S(=O)(=O)c1cccc(OC)c1,71.7%
13,CNC(=O)c1cc(Oc2ccc3c(c2)sc2nc(-c4ccc(OC)cc4)cn23)ccn1,16.8%
14,NS(=O)(=O)c1ccc(C(=O)NN2C(=O)c3ccccc3C2=O)cc1,122%
15,CC1=C(C#N)C(=O)NC(C)C1 (stereo unspecified),108%
16,CC1=C(O)C(=O)C(c2c(C)cc(C)c(Br)c2C)=C(O)C1=O,85.8%
17,Cc1nc2cccc(NCc3ccc(C(=O)NO)cc3)c2c(=O)n1-c1ccccc1,-15.3% (active)
18,O=C(Nc1ccc(Cl)cc1)Nc1ccc(Nc2nncc3ccccc23)cc1,0.165% (active)
19,CCc1nnc(CNc2ccc(Cl)cc2)o1,114%
20,O=C(Oc1ccc(CO[N+](=O)[O-])cc1)c1ccccc1,-67.7% (active)
